Here are results for 47 compounds from PubChem BioAssay (NCATS).

Several values for one entry are separate records, joined by “and”; a condition that tells them apart may be missing. Equal values may be shown once. Records with an inconclusive call do not appear. Unmarked numbers belong to inactive results. Activity calls are given as the source filed them. The call rests on the fitted dose curve; in most records, active means well fitted curve in the direction sought with a large enough effect; inconclusive means small, poorly fitted or top-dose-only effect, or another doubt; inactive means no such curve, though single readings can be large; an effect the other way counts as inactive or inconclusive.

Assay [1] can be described thus: Primary qHTS for inhibitors of nuclear receptor binding SET domain protein 2 (NSD2) in an isogenic RCH-ACV NSD2 p.E1099K mutant (9B) (AID 1645876).
The nature of assay [2]: Primary qHTS for inhibitors of nuclear receptor binding SET domain protein 2 (NSD2) in an RCH-ACV wild type WT cells (2C) (AID 1645877). Background: Quantitative high-throughput screening tests each substance at several concentrations.
Further: nearly all actives have a fitted effect of over 70% in size.
On the % scale 0 is the no-effect control and ±100 the full control effect; potency means the concentration at half of the fitted maximal effect.

Take `Cc1c(NC(=O)c2cc(C(N)=O)nc3cc(F)ccc23)c(C(F)(F)F)nn1Cc1ccc(C#N)cc1`: the Potency entry in assay [1] and in assay [2] was “inactive” each time.

On to `C=C(C)C1CC[C@]2(C(=O)O)CC[C@]3(C(=O)O)[C@H](CCC4[C@@]5(C)CC[C@H](O)C(C)(C)C5CC[C@]43C)C12` (some centres undefined), for which the Potency entry in assay [1] and in assay [2] was “inactive” throughout.

As to `COC(=O)CCc1cc2ccoc2c(OC)c1O[C@@H]1O[C@H](CO)[C@@H](O)[C@H](O)[C@H]1O`, the Potency result in assay [1] and in assay [2] was “inactive” in each case.

Regarding `COC(=O)CC(C)(O)CC(=O)OCc1ccc(O[C@@H]2O[C@H](CO)[C@@H](O)[C@H](O)[C@H]2O)cc1` (some centres undefined), the Potency result in assay [1] and in assay [2] was “inactive” in each case.

On to `CC(C)C[C@H](CC(=O)NO)C(=O)N[C@H](C(=O)N[C@@H](C)C(=O)NCCN)C(C)(C)C`, for which, in assay [1], the activity change, negative = viability loss was -8.25% [at 9.23 µM]. Besides, the activity change, negative = cell killing in assay [2] is -8.71% [at 9.23 µM].

As to `Cc1cc(Cl)ccc1COc1ccnn1-c1cc(C(=O)O)ccn1`, the Potency result in assay [1] and in assay [2] was “inactive” throughout.

With `C[C@@H]1C(=O)O[C@H]2[C@H](O)C34[C@H]5C[C@@H](C(C)(C)C)C36[C@@H](OC(=O)[C@@H]6O)O[C@@]4(C(=O)O5)[C@@]12O` (some centres undefined), the Potency entry in assay [1] and in assay [2] was “inactive” throughout.

`C=C1C[C@]23C[C@H]1CC[C@H]2C1=C[C@H]2OC(=O)[C@@](C)([C@H]1[C@@H]3C(=O)O)[C@H]2O`: the Potency result in assay [1] and in assay [2] was “inactive” throughout.

Take `CO[C@H]1/C=C/C=C/C=C/C[C@H](OC(=O)[C@@H](C)NC(=O)C2CCCCC2)[C@H](C)[C@@H](O)/C(C)=C/CCc2cc(O)cc(c2)NC(=O)C1`: the Potency is 342 nM (active) in assay [1] and 242 nM (active) in assay [2].

As to `COC1CC(O[C@H]2CC[C@@]3(C)C(CCC4C3[C@H](OC(C)=O)[C@@H](OC(=O)/C=C/c3ccccc3)[C@]3(C)C(C(C)=O)CC[C@]43O)C2)OC(C)C1OC1CC(OC)C(OC2CC(OC)C(OC3OC(C)C(OC4OC(CO)C(O)C(O)C4O)C(OC)C3O)C(C)O2)C(C)O1` (some centres undefined), in assay [1], the activity change, negative = viability loss is -23.3% [at 9.23 µM]. Moreover, in assay [2], the activity change, negative = cell killing was -29.1% [at 9.23 µM].

Consider `C=C1CCC2C(C)(C(=O)O)CCCC2(C)C1CCC(C)CC(=O)O` (centres undefined), for which the Potency entry in assay [1] and in assay [2] was “inactive” throughout.

Regarding `C=C(CO)C12OC1C1(C)C(=CC2=O)C(O)C(O)CC1C` (centres undefined), the Potency entry in assay [1] and in assay [2] was “inactive” each time.

On to `O=C1Nc2ccccc2C(O)(c2ccccc2)C1O` (centres undefined), for which the Potency entry in assay [1] and in assay [2] was “inactive” each time.

For the compound `CC(=O)OC1C(O)C2C(C)C3=CC(=O)OC3(O)CC2C2(C)CCCC(C)(CO)C12` (centres undefined), the Potency entry in assay [1] and in assay [2] was “inactive” in each case.

As to `C/C1=C\CC[C@H](C)CCO[C@@H]2O[C@H](CO[C@@H]3OC[C@](O)(COC1=O)[C@H]3O)[C@@H](O)[C@H](O)[C@H]2O`, the Potency entry in assay [1] and in assay [2] was “inactive” each time.

Regarding `C[C@@H]1C[C@@H]([C@@H](O)C(C)(C)O)O[C@H]2C[C@@]3(C)C(=C12)C[C@H](O)[C@H]1[C@@]2(C)CCC(=O)C(C)(C)C2CC[C@@]13C` (some centres undefined), the Potency result in assay [1] and in assay [2] was “inactive” throughout.

On to `CC(/C=C/C1=CC2=CC(=O)C(C)(O)C(O)C2=CO1)=C\C(C)CCO` (centres undefined), for which the Potency entry in assay [1] and in assay [2] was “inactive” in each case.

As to `C=C1CCC[C@]2(C)CC[C@@H](C(=C)C(=O)O)[C@H](O)[C@@H]12`, the Potency entry in assay [1] and in assay [2] was “inactive” throughout.

As to `CNC(=O)c1ccccc1Nc1nc(Nc2ccc3c(c2OC)CCC[C@@H](N2CCN(CCO)CC2)C3)ncc1Cl`, the Potency in assay [1] and in assay [2] was 6610 nM (active) in each case.

As to `CN1CCN(c2ccc(C(=O)Nc3n[nH]c4ccc(Cc5cc(F)cc(F)c5)cc34)c(NC3CCOCC3)c2)CC1`, the Potency in assay [1] was 3.25 µM (active) and 4.68 µM (active) and 6.51 µM (active); in assay [2] it was 3.65 µM (active) and 4.17 µM (active) and 6.51 µM (active).

For the compound `CC(=O)O[C@H]1[C@H](O[C@H]2[C@@H]3C=CO[C@@H](O[C@@H]4O[C@H](CO)[C@@H](O)[C@H](O)[C@H]4O)[C@@H]3[C@@]3(CO)O[C@@H]23)O[C@@H](C)[C@H](OC(=O)/C=C/c2ccccc2)[C@H]1OC(=O)/C=C/c1ccccc1`, the outcome in assay [1] and in assay [2] was “inactive [at 9.23 µM]” each time.

For `CC(CO)C1CCC2(C)CC3C(CO)CC(O)C3C(C)(O)C/C=C/12` (centres undefined), the Potency result in assay [1] and in assay [2] was “inactive” each time.

Take `COC(=O)C1=CO[C@@H](O[C@@H]2O[C@H](CO)[C@@H](O)[C@H](O)[C@H]2O)C2C1C(=O)C[C@H]2C` (some centres undefined): the Potency result in assay [1] and in assay [2] was “inactive” each time.

`C[C@@H]1C(=O)OC[C@H]2C(C(=O)O)=C[C@@H]3CC(C)(C)C[C@]312`: the Potency result in assay [1] and in assay [2] was “inactive” throughout.

With `Cc1[nH]nc(C(F)(F)F)c1Cc1sc2c(c1C(=O)N1C[C@](C)(O)CO1)c(=O)n(C)c(=O)n2C(C)C`, the Potency entry in assay [1] and in assay [2] was “inactive” in each case.

With `O=C(O[C@H]1[C@@H]2C[C@@H]3OC[C@](O)([C@@H]1Cl)[C@H]2C(O[C@@H]1O[C@H](CO)[C@@H](O)[C@H](O)[C@H]1O)O3)c1ccc(O)c(O)c1` (some centres undefined), the Potency entry in assay [1] and in assay [2] was “inactive” each time.

As for `CC(C)C(=O)OC[C@H]1O[C@H](O[C@H]2O[C@H](CO)[C@@H](O)[C@H](O)[C@H]2O)[C@H](O)[C@@H](O)[C@@H]1O`, the Potency entry in assay [1] and in assay [2] was “inactive” each time.

As to `CC12CCC3c4ccc(O)cc4CCC3C1CC(OC1OC(C(=O)O)C(O)C(O)C1O)C2O` (centres undefined), the Potency result in assay [1] and in assay [2] was “inactive” throughout.

As to `CC1(C)CC[C@@]2(C(=O)O[C@@H]3O[C@H](CO)[C@@H](O)[C@H](O)[C@H]3O)C(C1)C1=CCC3[C@@]4(C)CC[C@@H](O[C@@H]5O[C@H](C(=O)O)[C@@H](O[C@@H]6OC[C@@H](O)[C@H](O)[C@H]6O)[C@H](O[C@@H]6OC[C@](O)(CO)[C@H]6O)[C@H]5O)C(C)(C)C4CC[C@@]3(C)[C@]1(C)C[C@H]2O` (some centres undefined), the activity change, negative = viability loss in assay [1] was -47.8% [at 9.23 µM]. In assay [2], the activity change, negative = cell killing is -88.4% [at 9.23 µM].

With `CC1OC(OC2C(CO)OC(OCC3OC(OC(=O)C45CCC(C)(C)CC4C4=CCC6C7(C)CCC(OC8OC(CO)C(O)C(OC9OC(CO)C(O)C(O)C9O)C8O)C(C)(C)C7CCC6(C)C4(C)CC5)C(O)C(O)C3O)C(O)C2O)C(O)C(O)C1OC1OC(CO)C(O)C(O)C1O` (centres undefined), the activity change, negative = viability loss in assay [1] is -0.174% [at 9.23 µM]. Further, the activity change, negative = cell killing in assay [2] was -10.4% [at 9.23 µM].

`O=C(OC[C@@]1(O)CO[C@@H](O[C@H]2[C@H](Oc3ccc(O)cc3)O[C@H](CO)[C@@H](O)[C@@H]2O)[C@@H]1O)c1ccc(O)cc1`: the Potency result in assay [1] and in assay [2] was “inactive” throughout.

With `C=C(C(=O)O)C1CCC2(C)CCCC(C)(O)C2C1` (centres undefined), the Potency result in assay [1] and in assay [2] was “inactive” throughout.

As to `CC(C)C(NC(=O)c1ccc2ccccc2n1)C(=O)NC(CC(=O)O)C(=O)COc1c(F)cccc1F` (centres undefined), the Potency result in assay [1] and in assay [2] was “inactive” each time.

On to `CN[C@H](CC(C)C)C(=O)N[C@H]1C(=O)N[C@@H](CC(N)=O)C(=O)N[C@H]2C(=O)N[C@H]3C(=O)N[C@H](C(=O)N[C@H](C(=O)O)c4cc(O)cc(O)c4-c4cc3ccc4O)[C@H](O[C@H]3C[C@](C)(N)[C@@H](O)[C@H](C)O3)c3ccc(c(Cl)c3)Oc3cc2cc(c3O[C@@H]2O[C@H](CO)[C@@H](O)[C@H](O)[C@H]2O[C@H]2C[C@](C)(NCc3ccc(-c4ccc(Cl)cc4)cc3)[C@@H](O)[C@H](C)O2)Oc2ccc(cc2Cl)[C@H]1O`, for which the Potency result in assay [1] and in assay [2] was “inactive” each time.

Take `C=CC(C)(CC/C=C(\C)C(=O)OC)OC1OC(COC(=O)CC(C)(O)CC(=O)O)C(OC2OC(CO)C(O)C(O)C2O)C(O)C1O` (centres undefined): the Potency entry in assay [1] and in assay [2] was “inactive” in each case.

Regarding `C[C@@]12C[C@]3(O)O[C@H](O1)[C@]1(COC(=O)c4ccccc4)[C@H]3C[C@@]12O[C@@H]1O[C@H](CO)[C@@H](O)[C@H](O)[C@H]1O`, the Potency entry in assay [1] and in assay [2] was “inactive” in each case.

Consider `C[C@@H]1O[C@@H](O[C@H]2[C@H](O[C@H]3[C@H](O[C@H]4CC[C@@]5(C)C(CC[C@]6(C)C5CC=C5[C@@H]7CC(C)(C)C[C@@H](O)[C@]7(C)CC[C@]56C)[C@@]4(C)CO)O[C@H](C(=O)O)[C@@H](O)[C@@H]3O)OC[C@H](O)[C@@H]2O)[C@H](O)[C@H](O)[C@H]1O` (some centres undefined), for which, in assay [1], the activity change, negative = viability loss is 2.23% [at 9.23 µM]. Besides, the activity change, negative = cell killing in assay [2] was -3.15% [at 9.23 µM].

Regarding `CC(C)C[C@H](CC(=O)NO)C(=O)N[C@@H](Cc1ccc2ccccc2c1)C(=O)N[C@@H](C)C(=O)NCCN`, the Potency entry in assay [1] and in assay [2] was “inactive” each time.

As to `CC1(C)CCCC2(C)C=C(C(=O)O)C(O)CC12` (centres undefined), the Potency result in assay [1] and in assay [2] was “inactive” each time.

Regarding `Cc1ccc(S(=O)(=O)c2ccc([N+](=O)[O-])o2)cc1`, the Potency was 649 nM (active) in assay [1] and 163 nM (active) in assay [2].

For the compound `CC1OC(OC2C(C)OC(OC3C(OC(=O)C45CCC(C)(C)CC4C4=CCC6C7(C)CCC(OC8OC(C(=O)O)C(O)C(O)C8OC8OC(CO)C(O)C(OC9OC(C)C(O)C(O)C9O)C8O)C(C)(CO)C7CCC6(C)C4(C)CC5)OC(CO)C(O)C3O)C(O)C2O)C(O)C(O)C1O` (centres undefined), the activity change, negative = viability loss in assay [1] is 2.43% [at 9.23 µM]. In assay [2], the activity change, negative = cell killing was 3.53% [at 9.23 µM].

`OC[C@H]1O[C@@H](OC[C@H]2O[C@@H](OC/C=C/c3ccccc3)[C@H](O)[C@@H](O)[C@@H]2O)[C@@H](O)[C@@H]1O`: the Potency entry in assay [1] and in assay [2] was “inactive” in each case.

As for `CC(C)=CCC/C(C)=C/CCC1(C)Oc2c(c(O)cc3c2CN(C(CCC(=O)O)C(=O)O)C3=O)CC1O` (centres undefined), the Potency result in assay [1] and in assay [2] was “inactive” each time.

For the compound `C=C[C@]1(C)C[C@H](O)[C@@H]2[C@H](OC(=O)[C@@H]2C)C1/C(C)=C/O[C@@H]1O[C@H](CO)[C@@H](O)[C@H](O)[C@H]1O` (some centres undefined), the Potency result in assay [1] and in assay [2] was “inactive” each time.

Consider `COc1cc(C(=O)OC[C@@]2(O)CO[C@@H](O[C@H]3[C@H](Oc4ccc(C(=O)O)cc4OC)O[C@H](CO)[C@@H](O)[C@@H]3O)[C@@H]2O)ccc1O`, for which the Potency entry in assay [1] and in assay [2] was “inactive” throughout.

On to `Cc1cc2c(F)c(Oc3ncnn4cc(OCC(C)O)c(C)c34)ccc2[nH]1` (centres undefined), for which the values for the Potency in assay [1] and in assay [2] were 4090 nM (active) and 7280 nM (active), respectively.

In the case of `COc1cc(/C=C/C=O)cc(OC)c1O[C@@H]1O[C@H](CO)[C@@H](O)[C@H](O)[C@H]1O`, the Potency entry in assay [1] and in assay [2] was “inactive” throughout.
